# Reference: PubChem BioAssay AID720576 (National Center for Advancing Translational Sciences (NCATS), 2013)
# The list shows a part of the results. Results filed as inconclusive are left out. A number with no mark means an inactive call. Calls of active or inactive are those of the source. Calls come from the whole dose curve; as a rule, active = well fitted inhibition curve with a large enough effect; inconclusive = small, poorly fitted or top-dose-only effect; inactive = no such curve, though single readings can be large or run the other way.
# Experiment: qHTS Assay for Inhibitors of Hepatitis C Virus (HCV): Cytotoxicity Counterscreen for Cherry-picked Compounds
# Conditions: HCV host cell line cytotoxicity counterscreen; series mostly up to 41.8 µM; activity change, negative = cytotoxicity: at the top concentration
# Excerpt: Hepatitis C virus (HCV) infects about 200 million people in the world. Many infected people progress to chronic liver disease including cirrhosis with a risk of developing liver cancer. To date, there is no effective vaccine for hepatitis C. Current therapy based on interferon is only effective in about half of the patients and is associated with significant adverse effects. The fraction of people with HCV who can complete a successful treatment is estimated to be no more than 10 percent. Recent development of direct-acting antivirals against HCV, such as protease and polymerase inhibitors, is promising but still requires combination with peginterferon and ribavirin for maximal efficacy. In addition, these agents are associated with high rate of resistance and many have significant side effects. Due to the lack of a culture system for infectious HCV, the search for new HCV drugs has been greatly hampered. […] High-throughput screening (HTS) with an infectious HCV system would cover the complete spectrum of potentially druggable targets in all stages of HCV lifecycle, and would have more biological relevance than other cell-based assays. Moreover, targeting several key processes in the viral life cycle may not only increase antiviral efficacy; more importantly, it may also reduce the capacity of the virus to develop resistance to the compound.
# The goal of this project is to identify novel HCV inhibitors as new therapies for hepatitis C, using a highly sensitive and specific assay platform based on a HCV infectious cell culture system established in the laboratory and adapted for high-throughput HCV drug screen. The primary assay was used to screen the MLPCN compound library and potential inhibitors were cherry picked for confirmation and further characterization. To evaluate the cytotoxic effect of the selected compounds, a secondary cell based counterscreen using the Promega CellTiter Glo reagent and Huh cell line was developed. The data herein is the result of the Cytotoxicity counterscreen against the cherry picked compounds. No significant activity is the desired outcome for this assay.
# NIH Chemical Genomics Center [NCGC]
# NIH Molecular Libraries Probe Centers Network [MLPCN]
# Assay Submitter (PI): Jake Liang, NIDDK
# Cells were plated in a 1536-wel tissue culture grade plates at a final concentration of 1,000 cells/well (3 uL volume). The assay plate was culture for 4 h. Then 23 nL of compounds from the library collection was added to each well and incubated for 44 h at 37C, 5% CO2. A volume of 4.5 uL CellTiterGlo reagent was to each well and the plates were incubated at room temperature for 15 min. The luminescence signal was read for 15 sec using the PerkinElmer ViewLux plate reader.
# % is set by controls: 0 for no effect and ±100 for the full control effect.
# 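Note: 44 h compound exposure; nearly all actives have a fitted effect of over 55% in size.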
Compound,Potency,"activity change, negative = cytotoxicity [%]"
Cc1ccc(C)c(N2CCN(C(=O)CCCCCn3c(=S)[nH]c4ccc(N5CCOCC5)cc4c3=O)CC2)c1,9.95 µM (active),
Cc1c(-c2cccc(Cl)c2)nc2ccccc2c1C(=O)OCC(=O)N(C)C1CCS(=O)(=O)C1 (stereo not drawn),,8.7
CCCc1nc2ccccc2c(C(=O)OCc2nnc(-c3cc(OC)c(OC)c(OC)c3)o2)c1CC,,-38.9
Cc1cc(-c2cccs2)nc(-n2cccc2)n1,,-10.5
COc1ccc(OCCNC(=O)c2cc(C3CC3)nc3c2cnn3C(C)C)cc1,,40.8
COc1ccc(C(C(=O)NC2CCCCC2)N(C(=O)CCl)c2ccccc2Cl)cc1 (stereo not drawn),2.5 µM (active),
CC(C)(C)c1ccc(Oc2ccc(N)cc2)cc1,,-51.7
O=S(=O)([N-]c1nc2ccccc2nc1-[n+]1ccc(Cc2ccccc2)cc1)c1ccc(Br)s1,,-37.7
CN(C)c1nc(N)nc(CSc2nnnn2-c2cccc3ccccc23)n1,6.28 µM (active),
CCCOc1ccc(C(=O)C(CCC(CNCC)C(=O)c2ccc(OCCC)cc2)CNCC)cc1 (stereo not drawn),7.91 µM (active),
COCCCn1c(SCc2cccc(OC)c2)nc2cc(OC)c(OC)cc2c1=N,,-6.07
COc1ccc(NC(=O)c2sc(N3CCOCC3)nc2-c2ccccc2)c(OC)c1,,13.7
N#C/C(=C1\CCCN1)c1nc(-c2ccccc2)cs1,,27.9
